The values that follow come from article PMC5540273 (PLoS ONE, 2017).

SMILES strings stand for the structures.

Among the test systems are PRKCH; PRKCI; PRKCQ; PRKD1; PRKD2; PRKD3; PRKG1; PRKG2; PRKX.
Conditions in all cases: concentration: 1 μM, replicates: in singlicate; n = 1
Another test concerns T1, PRKR.
T1 construct: gene EIF2AK2
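Note: KINOMEscan kinase panel screen.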

On to `CNCc1ccc2nc(NC(=O)c3ccc(C(C)(C)C)cc3)cn2c1`, for which the “%Inh” value in the test with PRKCH is reported as 0%; with PRKCI, 20%; with PRKCQ, 0%; with PRKD1 it was 30%; in the test with PRKD2, 2%; in the test with PRKD3, 12%. Also, the “%Inh” value in the test on PRKG1 came to 0%; with PRKG2 it was 21%; in the test on PRKR it was 0%; in the test on PRKX it was 9%.

Take `Cc1nccc(-c2c(-c3ccc(F)cc3)ncn2CCCN2CCOCC2)n1.Cl` [SB-282975]: the “%Inh” value came out at 0% in the test on PRKCH; 21% in the test on PRKCI; 14% in the test with PRKCQ; 25% in the test with PRKD1; 2% with PRKD2; 7% in the test on PRKD3. Also, the “%Inh” value in the test on PRKG1 is given as 10%; with PRKG2, 26%; in the test on PRKR, 0%; in the test on PRKX it was 0%.

As for `COC(=O)C(Cc1ccccc1)NC(=O)NC1CCN(c2ccnc(Nc3ccc(F)cc3)n2)C1` (centres unmarked) [GSK1379714], the “%Inh” value in the test on PRKCH was 10%; in the test with PRKCI it was 22%; with PRKCQ, 0%; in the test with PRKD1 it was 0%; in the test on PRKD2 it was 0%; with PRKD3 it was 100%. For the same compound, the “%Inh” value in the test with PRKG1 is reported as 0%; in the test on PRKG2, 8%; in the test on PRKR, 6%; in the test with PRKX, 0%.

As to `Cc1c(Cn2c3ccccc3n3c(=O)cc(N4CCOCC4)nc23)cccc1C(F)(F)F` [GSK2306394], the “%Inh” value with PRKCH came to 22%; in the test on PRKCI, 9%; with PRKCQ, 10%; in the test on PRKD1, 0%; in the test with PRKD2, 10%; in the test on PRKD3, 27%. Also, the “%Inh” value is 28% in the test with PRKG1, 0% in the test on PRKG2, 25% in the test on PRKR and 30% with PRKX.

With `CCCCc1nn2ncccc2c1-c1ccnc(NC2CC2)n1` [GW684374], the “%Inh” value in the test with PRKCH came out at 0%; in the test with PRKCI, 8%; in the test on PRKCQ, 0%; in the test on PRKD1, 0%; in the test on PRKD2 it was 0%; in the test with PRKD3, 16%. Also, the “%Inh” value in the test on PRKG1 stood at 0%; in the test on PRKG2, 0%; with PRKR, 10%; with PRKX it was 4%.

For `COc1cccc(CNC(=O)NC2CCN(c3ccnc(Nc4ccc(F)cc4)n3)C2)c1` (centres unmarked) [GSK1379723], the “%Inh” value was 2% with PRKCH; 10% in the test on PRKCI; 0% with PRKCQ; 0% with PRKD1; 0% with PRKD2; 14% in the test on PRKD3. In addition, the “%Inh” value with PRKG1 was found to be 0%; in the test with PRKG2 it was 0%; in the test with PRKR, 0%; with PRKX, 6%.

With `CC[C@@H]1CO[C@H](C(=O)Nc2ccccc2)CN1c1cc(-c2ccc3c(N)n[nH]c3c2)nc(NC)n1` [GSK2376236], the “%Inh” value in the test on PRKCH worked out at 6%; with PRKCI it was 39%; in the test with PRKCQ it was 24%; in the test with PRKD1, 0%; in the test with PRKD2 it was 12%; with PRKD3 it was 3%. In addition, the “%Inh” value in the test on PRKG1 stood at 13%; in the test with PRKG2 it was 84%; in the test with PRKR, 12%; with PRKX, 95%.

As to `CCn1c(-c2ccccc2)nc2cnccc21` [SB-733416], the “%Inh” value in the test with PRKCH is reported as 3%; with PRKCI it was 8%; with PRKCQ, 44%; in the test with PRKD1, 0%; in the test on PRKD2 it was 1%; with PRKD3, 0%. The “%Inh” value in the test with PRKG1 is 0%; in the test with PRKG2, 0%; with PRKR, 0%; in the test with PRKX, 5%.

For the compound `COc1cc2ncnc(Nc3cccc(Br)c3)c2cc1OC.Cl` [GI230329], the “%Inh” value was determined as 0% with PRKCH; 15% in the test with PRKCI; 4% in the test on PRKCQ; 0% with PRKD1; 6% with PRKD2; 0% in the test with PRKD3. The “%Inh” value in the test with PRKG1 was found to be 9%; with PRKG2, 1%; in the test on PRKR, 0%; with PRKX, 6%.

With `Cc1ccc(NC(=O)Nc2ccc(Cl)c(C(F)(F)F)c2)cc1-c1ccc(C(=O)Nc2ccncc2)cc1` [GSK1398470], the “%Inh” value with PRKCH came out at 23%; in the test with PRKCI, 0%; in the test with PRKCQ, 23%; in the test on PRKD1 it was 0%; in the test with PRKD2, 17%; with PRKD3 it was 13%. Besides, the “%Inh” value in the test on PRKG1 is recorded as 0%; in the test on PRKG2, 39%; in the test on PRKR, 0%; in the test on PRKX it was 0%.

On to `Nc1ncnc2occ(-c3ccc4c(c3)CCN4C(=O)Cc3cc(F)ccc3F)c12` [GSK2645446], for which the “%Inh” value in the test on PRKCH was 0%; in the test with PRKCI, 23%; with PRKCQ it was 0%; in the test with PRKD1, 0%; in the test with PRKD2, 0%; in the test on PRKD3 it was 0%. The “%Inh” value was determined as 7% with PRKG1, 17% in the test on PRKG2, 3% in the test on PRKR and 0% in the test on PRKX.

Take `O=C1NC(=O)C(c2ccc(Cl)cc2)=C1Nc1ccc(O)cc1` [SB-340867]: the “%Inh” value worked out at 0% with PRKCH; 0% with PRKCI; 0% in the test with PRKCQ; 0% with PRKD1; 19% in the test on PRKD2; 0% in the test on PRKD3. The “%Inh” value in the test with PRKG1 was found to be 0%; in the test with PRKG2, 1%; in the test with PRKR, 0%; with PRKX, 0%.

`COc1ccc(Nc2nccc(-c3ccc(NC(=O)c4cc5cc(F)ccc5[nH]4)cc3)n2)cc1` [GSK1229496]: the “%Inh” value in the test with PRKCH was 20%; in the test with PRKCI, 15%; with PRKCQ, 0%; with PRKD1, 0%; with PRKD2 it was 0%; in the test on PRKD3 it was 100%. Besides, the “%Inh” value in the test with PRKG1 is on record as 0%; with PRKG2 it was 0%; with PRKR, 0%; in the test on PRKX, 5%.

Consider `O=c1cc(N2CCOCC2)nc2n(Cc3cccc(Cl)c3Cl)c3ccccc3n12` [GSK2299009], for which the “%Inh” value in the test on PRKCH turned out to be 24%; in the test on PRKCI, 8%; in the test on PRKCQ, 0%; in the test with PRKD1, 7%; with PRKD2, 0%; with PRKD3, 3%. Also, the “%Inh” value came to 9% with PRKG1, 1% in the test on PRKG2, 0% in the test with PRKR and 22% in the test on PRKX.

Turning to `Nc1cccc(-c2ccc3c(N)n[nH]c3c2)n1` [GSK2192730], the “%Inh” value in the test on PRKCH turned out to be 0%; in the test with PRKCI it was 8%; with PRKCQ, 10%; with PRKD1, 0%; with PRKD2 it was 0%; in the test with PRKD3, 8%. The “%Inh” value in the test on PRKG1 was determined as 0%; in the test with PRKG2 it was 0%; in the test on PRKR, 10%; with PRKX, 23%.

In the case of `COc1cccc(NC(=O)Nc2ccc(C)c(-c3ccc(C(=O)Nc4ccncc4)cc3)c2)c1` [GSK1398474], the “%Inh” value worked out at 14% in the test on PRKCH; 16% with PRKCI; 19% in the test on PRKCQ; 6% with PRKD1; 0% with PRKD2; 0% in the test on PRKD3. For the same compound, the “%Inh” value in the test with PRKG1 is 0%; with PRKG2, 50%; in the test on PRKR it was 0%; in the test on PRKX, 26%.

Turning to `Cc1ccc(NC(=O)Nc2ccc(Cl)cc2)cc1-c1ccc(C(=O)Nc2ccncc2)cc1` [GSK1398472], the “%Inh” value was found to be 27% with PRKCH; 27% with PRKCI; 10% with PRKCQ; 0% with PRKD1; 0% in the test on PRKD2; 35% in the test with PRKD3. In addition, the “%Inh” value in the test with PRKG1 was 8%; in the test with PRKG2, 0%; in the test with PRKR, 1%; with PRKX it was 24%.
